In publication PMC7862700, “An all-to-all approach to the identification of sequence-specific readers for epigenetic DNA modifications on cytosine” one finds binding signal data, which are given here for seven sequences.

What all share (test): DAPPL (digital affinity profiling via proximity ligation, sequencing); 10 mM Tris-HCl pH 7.5, 50 mM NaCl, 1 mM DTT, 4% glycerol, room temperature, 30 min; GST-TFs on glutathione beads, 16-mer random dsDNA library, 0.1% formaldehyde crosslink after washing; high values mean tight binding
What all share (conditions): protein: recombinant; tags: N-terminal GST; dsDNA, one strand shown

One assay addresses T1, ERF (Homo sapiens, UniProt P50548 1-548).
T1 sequence: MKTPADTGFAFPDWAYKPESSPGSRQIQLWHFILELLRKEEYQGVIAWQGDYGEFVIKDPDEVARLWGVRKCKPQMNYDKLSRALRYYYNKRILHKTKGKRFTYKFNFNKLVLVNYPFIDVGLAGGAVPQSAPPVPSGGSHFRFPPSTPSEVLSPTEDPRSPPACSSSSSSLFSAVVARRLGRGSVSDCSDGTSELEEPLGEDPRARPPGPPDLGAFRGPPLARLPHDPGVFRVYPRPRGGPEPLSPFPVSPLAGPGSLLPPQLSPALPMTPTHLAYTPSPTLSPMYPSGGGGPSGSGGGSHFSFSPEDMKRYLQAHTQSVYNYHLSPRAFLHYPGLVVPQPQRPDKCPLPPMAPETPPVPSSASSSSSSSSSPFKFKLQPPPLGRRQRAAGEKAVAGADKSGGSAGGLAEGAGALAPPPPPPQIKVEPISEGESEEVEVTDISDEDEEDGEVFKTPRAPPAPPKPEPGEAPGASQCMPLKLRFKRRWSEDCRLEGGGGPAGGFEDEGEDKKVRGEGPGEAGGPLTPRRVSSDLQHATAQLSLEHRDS
In short, it runs like this: (§1)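 Pools were built from human transcription factors expressed in yeast as GST fusions, captured on glutathione beads and DNA-barcoded, along with a tag-only sample. Incubation with 200 nmole of a 16-mer random double-stranded DNA library lasted 30 min at room temperature in Tris/NaCl/DTT/glycerol buffer, and was followed by washing, 0.1% formaldehyde crosslinking, proximity ligation, PCR amplification and Illumina NextSeq500 sequencing. Binding signal is the quotient of each hexamer's read frequency for a factor and its frequency for the tag-only sample.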

Another assay addresses T2, ETV3L (Homo sapiens, UniProt Q6ZN32 1-361).
T2 sequence: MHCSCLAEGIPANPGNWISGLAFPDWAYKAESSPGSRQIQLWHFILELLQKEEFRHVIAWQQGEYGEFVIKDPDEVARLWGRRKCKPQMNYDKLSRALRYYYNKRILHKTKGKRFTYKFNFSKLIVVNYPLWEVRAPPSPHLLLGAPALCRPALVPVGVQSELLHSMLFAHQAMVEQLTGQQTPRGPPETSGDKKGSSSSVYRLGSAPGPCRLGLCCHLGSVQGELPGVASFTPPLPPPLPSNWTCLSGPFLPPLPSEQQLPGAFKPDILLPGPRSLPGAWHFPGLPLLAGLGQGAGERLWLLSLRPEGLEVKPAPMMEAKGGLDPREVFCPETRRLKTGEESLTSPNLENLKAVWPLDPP
The essentials:
as §1

In another assay the target is T3, ETS2 (Homo sapiens, UniProt P15036 1-469).
T3 sequence: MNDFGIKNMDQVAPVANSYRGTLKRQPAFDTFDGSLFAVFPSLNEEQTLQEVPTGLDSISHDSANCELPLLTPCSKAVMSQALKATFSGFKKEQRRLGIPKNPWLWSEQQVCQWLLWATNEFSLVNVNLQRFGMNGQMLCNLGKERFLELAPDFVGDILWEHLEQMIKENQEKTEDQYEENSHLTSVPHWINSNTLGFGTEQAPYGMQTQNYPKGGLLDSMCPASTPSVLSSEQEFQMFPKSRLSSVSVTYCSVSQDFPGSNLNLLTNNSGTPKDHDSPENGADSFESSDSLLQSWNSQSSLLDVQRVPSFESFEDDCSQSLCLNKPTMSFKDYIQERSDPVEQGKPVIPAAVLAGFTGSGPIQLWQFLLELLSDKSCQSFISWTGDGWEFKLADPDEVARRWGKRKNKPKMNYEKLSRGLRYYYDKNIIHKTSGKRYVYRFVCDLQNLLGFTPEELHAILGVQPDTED
The essentials:
as §1

The target of another assay is T4, SPDEF (Homo sapiens, UniProt O95238 1-335).
T4 sequence: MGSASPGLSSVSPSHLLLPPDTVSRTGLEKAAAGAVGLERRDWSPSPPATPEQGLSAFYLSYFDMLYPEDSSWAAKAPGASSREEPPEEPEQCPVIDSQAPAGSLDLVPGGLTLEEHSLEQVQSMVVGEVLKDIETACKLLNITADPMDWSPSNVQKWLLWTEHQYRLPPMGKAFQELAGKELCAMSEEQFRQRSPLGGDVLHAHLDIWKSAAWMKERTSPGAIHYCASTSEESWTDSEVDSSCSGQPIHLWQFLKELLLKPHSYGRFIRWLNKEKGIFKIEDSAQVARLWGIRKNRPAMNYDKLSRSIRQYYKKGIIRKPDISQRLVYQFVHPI
In short, it runs like this:
as §1

Another assay addresses T5, ETV7 (Homo sapiens, UniProt Q9Y603 1-341).
T5 sequence: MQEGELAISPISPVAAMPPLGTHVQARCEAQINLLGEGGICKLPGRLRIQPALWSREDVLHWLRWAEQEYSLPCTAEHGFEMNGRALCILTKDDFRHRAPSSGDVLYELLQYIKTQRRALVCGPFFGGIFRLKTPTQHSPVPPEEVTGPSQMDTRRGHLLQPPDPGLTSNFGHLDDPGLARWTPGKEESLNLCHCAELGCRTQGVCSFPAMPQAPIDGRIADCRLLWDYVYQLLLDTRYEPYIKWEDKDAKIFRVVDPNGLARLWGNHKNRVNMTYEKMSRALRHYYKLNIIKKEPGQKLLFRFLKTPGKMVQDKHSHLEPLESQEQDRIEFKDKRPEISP
The essentials:
as §1

A further assay addresses T6, ELF5 (Homo sapiens, UniProt Q9UKW6-2 1-255).
T6 sequence: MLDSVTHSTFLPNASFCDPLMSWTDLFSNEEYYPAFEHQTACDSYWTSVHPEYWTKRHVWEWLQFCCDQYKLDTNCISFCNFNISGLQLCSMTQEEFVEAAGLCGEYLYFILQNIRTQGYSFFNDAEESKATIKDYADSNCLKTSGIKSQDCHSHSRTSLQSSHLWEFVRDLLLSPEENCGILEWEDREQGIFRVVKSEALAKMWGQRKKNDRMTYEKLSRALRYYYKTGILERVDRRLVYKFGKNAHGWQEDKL
The essentials: as §1

The next assay has as its target T7, ETV3 (Homo sapiens, UniProt P41162-2 1-143).
T7 sequence: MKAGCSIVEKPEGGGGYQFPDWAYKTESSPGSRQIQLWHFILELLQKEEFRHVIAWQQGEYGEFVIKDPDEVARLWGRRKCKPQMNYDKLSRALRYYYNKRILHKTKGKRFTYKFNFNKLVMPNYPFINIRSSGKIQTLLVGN
The essentials:
as §1

For a further assay, the target named is ETV6 (Homo sapiens, UniProt P41212 1-452). In short, it runs like this:
as §1

Chain of ETV6 (P41212 whole entry): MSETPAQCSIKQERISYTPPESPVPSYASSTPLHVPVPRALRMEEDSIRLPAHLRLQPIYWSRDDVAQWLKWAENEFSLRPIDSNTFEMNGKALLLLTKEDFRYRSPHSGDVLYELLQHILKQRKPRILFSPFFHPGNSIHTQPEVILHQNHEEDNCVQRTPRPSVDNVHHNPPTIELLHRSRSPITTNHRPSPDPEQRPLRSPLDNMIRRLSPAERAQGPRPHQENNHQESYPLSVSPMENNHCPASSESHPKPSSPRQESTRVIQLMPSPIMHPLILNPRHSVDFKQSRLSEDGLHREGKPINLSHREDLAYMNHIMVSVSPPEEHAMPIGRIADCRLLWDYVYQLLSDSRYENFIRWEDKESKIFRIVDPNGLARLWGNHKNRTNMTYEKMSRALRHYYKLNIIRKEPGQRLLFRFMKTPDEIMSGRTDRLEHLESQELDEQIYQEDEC

As for GTCTCC, the binding signal in the assay with ERF was 1.45 fold enrichment (6-mer frequency, TF over GST control); in the assay with ETV3L, 1.67 fold enrichment (6-mer frequency, TF over GST control); with ETS2 it was 1.52 fold enrichment (6-mer frequency, TF over GST control); with SPDEF it was 1.47 fold enrichment (6-mer frequency, TF over GST control); with ETV7 it was 1.32 fold enrichment (6-mer frequency, TF over GST control); with ELF5, 1.4 fold enrichment (6-mer frequency, TF over GST control). The binding signal in the assay with ETV3 was 1.52 fold enrichment (6-mer frequency, TF over GST control); in the assay with ETV6, 1.51 fold enrichment (6-mer frequency, TF over GST control).

For AATTGT, the binding signal with ERF is 1.36 fold enrichment (6-mer frequency, TF over GST control); with ETV3L, 1.29 fold enrichment (6-mer frequency, TF over GST control); with ETS2, 1.31 fold enrichment (6-mer frequency, TF over GST control); with SPDEF it was 1.21 fold enrichment (6-mer frequency, TF over GST control); with ETV7, 1.39 fold enrichment (6-mer frequency, TF over GST control); in the assay with ELF5, 1.35 fold enrichment (6-mer frequency, TF over GST control). The binding signal with ETV3 was 1.31 fold enrichment (6-mer frequency, TF over GST control); with ETV6, 1.26 fold enrichment (6-mer frequency, TF over GST control).

Regarding TTGCCT, the binding signal in the assay with ERF is 1.18 fold enrichment (6-mer frequency, TF over GST control); with ETV3L it was 1.34 fold enrichment (6-mer frequency, TF over GST control); in the assay with ETS2, 1.24 fold enrichment (6-mer frequency, TF over GST control); in the assay with SPDEF, 1.18 fold enrichment (6-mer frequency, TF over GST control); in the assay with ETV7 it was 1.23 fold enrichment (6-mer frequency, TF over GST control); with ELF5 it was 1.19 fold enrichment (6-mer frequency, TF over GST control). Moreover, the binding signal with ETV3 is 1.14 fold enrichment (6-mer frequency, TF over GST control); with ETV6, 1.1 fold enrichment (6-mer frequency, TF over GST control).

With CACAAG, the binding signal with ERF was 1.13 fold enrichment (6-mer frequency, TF over GST control); with ETV3L it was 1.16 fold enrichment (6-mer frequency, TF over GST control); in the assay with ETS2 it was 1.22 fold enrichment (6-mer frequency, TF over GST control); with SPDEF, 1.07 fold enrichment (6-mer frequency, TF over GST control); with ETV7, 1.05 fold enrichment (6-mer frequency, TF over GST control); with ELF5, 1.11 fold enrichment (6-mer frequency, TF over GST control). The binding signal in the assay with ETV3 was 1.16 fold enrichment (6-mer frequency, TF over GST control); in the assay with ETV6, 1.14 fold enrichment (6-mer frequency, TF over GST control).

Turning to AGCTTT, the binding signal with ERF is 1.15 fold enrichment (6-mer frequency, TF over GST control); with ETV3L it was 1.2 fold enrichment (6-mer frequency, TF over GST control); with ETS2, 1.19 fold enrichment (6-mer frequency, TF over GST control); with SPDEF, 1.12 fold enrichment (6-mer frequency, TF over GST control); with ETV7 it was 1.25 fold enrichment (6-mer frequency, TF over GST control); with ELF5, 1.04 fold enrichment (6-mer frequency, TF over GST control). Also, the binding signal in the assay with ETV3 is 1.07 fold enrichment (6-mer frequency, TF over GST control); in the assay with ETV6, 1.19 fold enrichment (6-mer frequency, TF over GST control).

In the case of TGGCCT, the binding signal was 1.38 fold enrichment (6-mer frequency, TF over GST control) with ERF; 1.37 fold enrichment (6-mer frequency, TF over GST control) with ETV3L; 1.32 fold enrichment (6-mer frequency, TF over GST control) with ETS2; 1.42 fold enrichment (6-mer frequency, TF over GST control) with SPDEF; 1.42 fold enrichment (6-mer frequency, TF over GST control) with ETV7; 1.33 fold enrichment (6-mer frequency, TF over GST control) with ELF5. The binding signal in the assay with ETV3 was 1.35 fold enrichment (6-mer frequency, TF over GST control); in the assay with ETV6, 1.5 fold enrichment (6-mer frequency, TF over GST control).

For TGTTCC, the binding signal with ERF is 1.75 fold enrichment (6-mer frequency, TF over GST control); in the assay with ETV3L, 1.62 fold enrichment (6-mer frequency, TF over GST control); with ETS2 it was 1.75 fold enrichment (6-mer frequency, TF over GST control); with SPDEF, 2.03 fold enrichment (6-mer frequency, TF over GST control); with ETV7, 1.68 fold enrichment (6-mer frequency, TF over GST control); with ELF5, 2.3 fold enrichment (6-mer frequency, TF over GST control). Besides, the binding signal is 1.85 fold enrichment (6-mer frequency, TF over GST control) with ETV3 and 1.69 fold enrichment (6-mer frequency, TF over GST control) with ETV6.
